# Measurements as given in article PMC7862700, “An all-to-all approach to the identification of sequence-specific readers for epigenetic DNA modifications on cytosine”.
# Key:
# Test in all cases: DAPPL (digital affinity profiling via proximity ligation, sequencing); 10 mM Tris-HCl pH 7.5, 50 mM NaCl, 1 mM DTT, 4% glycerol, room temperature, 30 min; GST-TFs on glutathione beads, 16-mer random dsDNA library, 0.1% formaldehyde crosslink after washing; high values mean tight binding
# Settings in all cases: protein: recombinant; tags: N-terminal GST; dsDNA, one strand shown
# [1] = molecular target: T1, FLI1 (Homo sapiens, UniProt Q01543 1-452)
# T1 sequence: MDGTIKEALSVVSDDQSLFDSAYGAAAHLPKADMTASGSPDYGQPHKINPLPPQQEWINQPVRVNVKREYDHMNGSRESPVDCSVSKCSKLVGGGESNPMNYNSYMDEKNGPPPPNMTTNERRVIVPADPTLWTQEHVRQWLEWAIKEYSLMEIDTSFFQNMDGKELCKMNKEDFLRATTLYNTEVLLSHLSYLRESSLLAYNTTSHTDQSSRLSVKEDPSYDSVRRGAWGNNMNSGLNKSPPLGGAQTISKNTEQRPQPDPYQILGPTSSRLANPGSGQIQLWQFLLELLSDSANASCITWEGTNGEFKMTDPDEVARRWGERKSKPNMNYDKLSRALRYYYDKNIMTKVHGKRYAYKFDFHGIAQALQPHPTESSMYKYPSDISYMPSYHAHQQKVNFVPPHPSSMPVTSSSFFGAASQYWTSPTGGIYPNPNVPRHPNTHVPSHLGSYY
# Method in brief: (§1)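 The binding signal reported is, for every hexamer, its read frequency for a factor over its read frequency for the tag-only sample. Reads came from pools of yeast-expressed, GST-fused human transcription factors on glutathione beads, barcoded with DNA and mixed with that sample, which were incubated with 200 nmole of a random double-stranded 16-mer DNA library in Tris/NaCl/DTT/glycerol buffer at room temperature for 30 min. After washing, the pools were crosslinked with 0.1% formaldehyde, proximity-ligated with BsaI/T4 ligase for 1 h at 37 °C, PCR-amplified and sequenced on an Illumina NextSeq500.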
# [2] = molecular target: T2, ELK1 (Homo sapiens, UniProt P19419 1-428)
# T2 sequence: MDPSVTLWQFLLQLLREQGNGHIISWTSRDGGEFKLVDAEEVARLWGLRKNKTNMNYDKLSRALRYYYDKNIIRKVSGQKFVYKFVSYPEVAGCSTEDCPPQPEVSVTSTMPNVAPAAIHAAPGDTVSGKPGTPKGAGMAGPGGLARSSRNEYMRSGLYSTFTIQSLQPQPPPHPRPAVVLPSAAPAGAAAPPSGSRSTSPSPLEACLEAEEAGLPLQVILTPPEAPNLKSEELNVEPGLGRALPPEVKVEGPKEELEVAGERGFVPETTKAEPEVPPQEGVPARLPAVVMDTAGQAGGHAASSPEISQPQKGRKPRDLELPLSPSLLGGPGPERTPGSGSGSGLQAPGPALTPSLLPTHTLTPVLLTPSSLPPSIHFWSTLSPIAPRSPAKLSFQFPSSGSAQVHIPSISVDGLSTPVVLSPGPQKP
# Method in brief: as §1
# [3] = molecular target: T3, GABPA (Homo sapiens, UniProt Q06546 1-454)
# T3 sequence: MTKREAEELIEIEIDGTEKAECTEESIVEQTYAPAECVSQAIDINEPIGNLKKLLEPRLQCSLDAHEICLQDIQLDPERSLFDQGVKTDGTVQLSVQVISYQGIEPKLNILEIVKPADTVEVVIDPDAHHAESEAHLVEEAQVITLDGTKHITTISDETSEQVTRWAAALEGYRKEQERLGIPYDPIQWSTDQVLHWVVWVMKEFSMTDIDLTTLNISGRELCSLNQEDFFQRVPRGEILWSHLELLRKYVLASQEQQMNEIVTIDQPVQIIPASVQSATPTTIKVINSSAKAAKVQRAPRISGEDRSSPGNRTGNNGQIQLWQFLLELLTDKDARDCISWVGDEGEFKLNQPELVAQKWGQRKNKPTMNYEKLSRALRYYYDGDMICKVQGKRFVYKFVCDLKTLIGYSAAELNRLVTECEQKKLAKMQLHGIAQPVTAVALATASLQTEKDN
# Method in brief: as §1
# [4] = molecular target: T4, ERG (Homo sapiens, UniProt P11308 1-479)
# T4 sequence: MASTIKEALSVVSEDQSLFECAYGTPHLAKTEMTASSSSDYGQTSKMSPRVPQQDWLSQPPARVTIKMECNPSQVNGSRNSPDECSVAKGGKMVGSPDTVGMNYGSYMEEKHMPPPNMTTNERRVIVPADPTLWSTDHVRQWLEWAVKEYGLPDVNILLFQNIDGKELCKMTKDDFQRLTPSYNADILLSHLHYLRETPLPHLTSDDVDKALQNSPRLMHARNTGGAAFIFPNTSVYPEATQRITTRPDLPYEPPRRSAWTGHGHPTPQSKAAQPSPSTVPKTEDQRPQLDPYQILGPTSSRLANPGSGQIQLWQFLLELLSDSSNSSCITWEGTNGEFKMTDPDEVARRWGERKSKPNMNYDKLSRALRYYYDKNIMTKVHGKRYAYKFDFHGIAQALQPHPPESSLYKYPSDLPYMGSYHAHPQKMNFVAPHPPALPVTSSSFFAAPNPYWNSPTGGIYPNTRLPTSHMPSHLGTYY
# Method in brief: as §1
# [5] = molecular target: ELF1 (Homo sapiens, UniProt P32519 1-619)
# Method in brief: as §1
# [6] = molecular target: T5, EHF (Homo sapiens, UniProt Q9NZC4 1-300)
# T5 sequence: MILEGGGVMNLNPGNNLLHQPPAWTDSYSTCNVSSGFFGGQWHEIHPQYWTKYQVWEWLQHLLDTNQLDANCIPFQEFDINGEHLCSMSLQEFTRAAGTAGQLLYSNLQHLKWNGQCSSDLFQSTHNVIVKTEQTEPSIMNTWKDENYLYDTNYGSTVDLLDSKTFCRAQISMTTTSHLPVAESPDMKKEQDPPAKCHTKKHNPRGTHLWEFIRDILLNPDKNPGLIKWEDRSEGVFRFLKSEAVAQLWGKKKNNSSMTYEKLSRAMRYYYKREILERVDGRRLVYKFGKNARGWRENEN
# Method in brief: as §1
# [7] = molecular target: SPI1 (Homo sapiens, UniProt P17947 1-270)
# Method in brief: as §1
# [8] = molecular target: SPIB (Homo sapiens, UniProt Q01892 1-262)
# Method in brief: as §1
# [9] = molecular target: T6, ELK3 (Homo sapiens, UniProt P41970 1-407)
# T6 sequence: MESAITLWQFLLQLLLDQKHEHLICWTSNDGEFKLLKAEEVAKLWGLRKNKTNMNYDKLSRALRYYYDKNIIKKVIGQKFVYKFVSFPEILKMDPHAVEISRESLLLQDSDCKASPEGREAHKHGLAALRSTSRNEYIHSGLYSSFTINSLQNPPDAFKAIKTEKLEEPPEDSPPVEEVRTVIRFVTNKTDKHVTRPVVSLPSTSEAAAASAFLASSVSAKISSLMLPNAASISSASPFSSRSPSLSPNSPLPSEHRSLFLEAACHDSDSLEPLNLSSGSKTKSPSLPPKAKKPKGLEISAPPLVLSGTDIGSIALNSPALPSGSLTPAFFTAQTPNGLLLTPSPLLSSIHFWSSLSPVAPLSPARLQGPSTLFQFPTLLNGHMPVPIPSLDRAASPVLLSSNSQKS
# Method in brief: as §1
# Sequence of ELF1 (P32519 whole entry): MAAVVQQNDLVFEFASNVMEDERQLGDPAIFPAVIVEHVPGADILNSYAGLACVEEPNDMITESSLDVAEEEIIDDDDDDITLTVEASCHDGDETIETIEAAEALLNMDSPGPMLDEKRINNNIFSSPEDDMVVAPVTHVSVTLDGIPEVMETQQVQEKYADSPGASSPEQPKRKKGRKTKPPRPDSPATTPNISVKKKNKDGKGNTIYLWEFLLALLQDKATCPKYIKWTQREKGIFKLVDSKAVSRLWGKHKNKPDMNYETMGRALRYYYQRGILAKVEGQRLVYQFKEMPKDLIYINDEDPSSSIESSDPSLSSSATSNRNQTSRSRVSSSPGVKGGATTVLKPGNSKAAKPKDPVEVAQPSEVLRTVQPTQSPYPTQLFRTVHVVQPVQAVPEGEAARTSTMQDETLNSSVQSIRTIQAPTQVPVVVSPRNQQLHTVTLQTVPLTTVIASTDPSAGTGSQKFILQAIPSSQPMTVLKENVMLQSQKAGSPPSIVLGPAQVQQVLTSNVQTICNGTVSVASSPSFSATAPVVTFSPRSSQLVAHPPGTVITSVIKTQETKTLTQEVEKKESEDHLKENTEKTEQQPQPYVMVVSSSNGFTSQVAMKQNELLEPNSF
# Sequence of SPIB (Q01892 whole entry): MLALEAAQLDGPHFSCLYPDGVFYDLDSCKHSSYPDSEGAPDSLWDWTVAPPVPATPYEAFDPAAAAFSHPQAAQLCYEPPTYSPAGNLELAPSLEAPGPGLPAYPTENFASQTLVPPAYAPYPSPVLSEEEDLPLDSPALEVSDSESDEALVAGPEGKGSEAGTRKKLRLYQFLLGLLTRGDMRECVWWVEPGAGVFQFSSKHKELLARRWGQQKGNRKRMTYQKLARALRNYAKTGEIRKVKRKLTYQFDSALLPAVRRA
Sequence,binding signal [1],binding signal [2],binding signal [3],binding signal [4],binding signal [5],binding signal [6],binding signal [7],binding signal [8],binding signal [9]
CGTTCC,"1.43 fold enrichment (6-mer frequency, TF over GST control)","1.35 fold enrichment (6-mer frequency, TF over GST control)","1.29 fold enrichment (6-mer frequency, TF over GST control)","1.45 fold enrichment (6-mer frequency, TF over GST control)","1.44 fold enrichment (6-mer frequency, TF over GST control)","1.42 fold enrichment (6-mer frequency, TF over GST control)","1.44 fold enrichment (6-mer frequency, TF over GST control)","1.54 fold enrichment (6-mer frequency, TF over GST control)","1.46 fold enrichment (6-mer frequency, TF over GST control)"
ATGTAG,"1.05 fold enrichment (6-mer frequency, TF over GST control)","1.03 fold enrichment (6-mer frequency, TF over GST control)","1.04 fold enrichment (6-mer frequency, TF over GST control)","1.01 fold enrichment (6-mer frequency, TF over GST control)","1.09 fold enrichment (6-mer frequency, TF over GST control)","1.07 fold enrichment (6-mer frequency, TF over GST control)","1 fold enrichment (6-mer frequency, TF over GST control)","1.01 fold enrichment (6-mer frequency, TF over GST control)","1.05 fold enrichment (6-mer frequency, TF over GST control)"
CTTTCA,"1.45 fold enrichment (6-mer frequency, TF over GST control)","1.32 fold enrichment (6-mer frequency, TF over GST control)","1.46 fold enrichment (6-mer frequency, TF over GST control)","1.23 fold enrichment (6-mer frequency, TF over GST control)","1.41 fold enrichment (6-mer frequency, TF over GST control)","1.3 fold enrichment (6-mer frequency, TF over GST control)","1.45 fold enrichment (6-mer frequency, TF over GST control)","1.28 fold enrichment (6-mer frequency, TF over GST control)","1.36 fold enrichment (6-mer frequency, TF over GST control)"
AAGCTT,"1.31 fold enrichment (6-mer frequency, TF over GST control)","1.33 fold enrichment (6-mer frequency, TF over GST control)","1.22 fold enrichment (6-mer frequency, TF over GST control)","1.33 fold enrichment (6-mer frequency, TF over GST control)","1.2 fold enrichment (6-mer frequency, TF over GST control)","1.26 fold enrichment (6-mer frequency, TF over GST control)","1.23 fold enrichment (6-mer frequency, TF over GST control)","1.32 fold enrichment (6-mer frequency, TF over GST control)","1.31 fold enrichment (6-mer frequency, TF over GST control)"
CTTTTA,"1.41 fold enrichment (6-mer frequency, TF over GST control)","1.28 fold enrichment (6-mer frequency, TF over GST control)","1.41 fold enrichment (6-mer frequency, TF over GST control)","1.28 fold enrichment (6-mer frequency, TF over GST control)","1.29 fold enrichment (6-mer frequency, TF over GST control)","1.28 fold enrichment (6-mer frequency, TF over GST control)","1.4 fold enrichment (6-mer frequency, TF over GST control)","1.35 fold enrichment (6-mer frequency, TF over GST control)","1.4 fold enrichment (6-mer frequency, TF over GST control)"
GTTTTA,"1.17 fold enrichment (6-mer frequency, TF over GST control)","1.05 fold enrichment (6-mer frequency, TF over GST control)","1.14 fold enrichment (6-mer frequency, TF over GST control)","1.07 fold enrichment (6-mer frequency, TF over GST control)","1.07 fold enrichment (6-mer frequency, TF over GST control)","1.11 fold enrichment (6-mer frequency, TF over GST control)","1.12 fold enrichment (6-mer frequency, TF over GST control)","1.16 fold enrichment (6-mer frequency, TF over GST control)","1.08 fold enrichment (6-mer frequency, TF over GST control)"
TGTGCC,"1.17 fold enrichment (6-mer frequency, TF over GST control)","1.2 fold enrichment (6-mer frequency, TF over GST control)","1.07 fold enrichment (6-mer frequency, TF over GST control)","1.17 fold enrichment (6-mer frequency, TF over GST control)","1.21 fold enrichment (6-mer frequency, TF over GST control)","1.02 fold enrichment (6-mer frequency, TF over GST control)","1.06 fold enrichment (6-mer frequency, TF over GST control)","1.04 fold enrichment (6-mer frequency, TF over GST control)","1.3 fold enrichment (6-mer frequency, TF over GST control)"
